The whole screen tested about 16,000 compounds, of which about 5,700 (36%) were called active. Roughly 24% stayed inconclusive and do not appear here. This is one part of the list. A number with no mark means an inactive call. The call rests on the fitted dose curve; in most records, active means well fitted curve in the direction sought with a large enough effect; inconclusive means small, poorly fitted or top-dose-only effect, or effect the other way; inactive means no such curve, though single readings can be large or run the other way.
These molecules were tested against Cytochrome P450 1A2 (Homo sapiens) (UniProt P05177) (assay: Cytochrome panel assay with activity outcomes). Details: recombinant CYP, pro-luciferin dealkylation, luminescence, p450-cyp1a2; series mostly up to 57.1 µM; activity, negative = inhibition: at the top concentration.
Chain of Cytochrome P450 1A2 (Homo sapiens) (P05177 whole entry, looked up): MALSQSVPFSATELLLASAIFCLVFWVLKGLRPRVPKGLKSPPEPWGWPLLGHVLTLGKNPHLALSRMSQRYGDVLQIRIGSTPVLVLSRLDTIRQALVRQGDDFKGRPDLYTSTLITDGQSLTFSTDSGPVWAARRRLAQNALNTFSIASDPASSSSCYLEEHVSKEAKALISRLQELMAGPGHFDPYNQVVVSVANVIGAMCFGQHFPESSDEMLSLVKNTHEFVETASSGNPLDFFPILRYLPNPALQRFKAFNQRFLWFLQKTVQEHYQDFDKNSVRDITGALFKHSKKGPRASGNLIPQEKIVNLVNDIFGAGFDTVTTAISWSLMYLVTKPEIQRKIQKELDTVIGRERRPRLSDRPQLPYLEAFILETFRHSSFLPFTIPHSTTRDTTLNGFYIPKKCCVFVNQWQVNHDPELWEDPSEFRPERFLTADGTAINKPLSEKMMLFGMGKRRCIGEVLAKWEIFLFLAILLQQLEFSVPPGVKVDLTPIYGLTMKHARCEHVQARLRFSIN
On the % scale 0 is the no-effect control and ±100 the full control effect.

Compound	activity, negative = inhibition	AC50
COc1ccc2[nH]cc(CCN)c2c1		1.58 µM (active)
COc1cc2c3cc1Oc1cc(ccc1O)C[C@@H]1c4c(cc(OC)c(O)c4Oc4cccc(c4)C[C@H]3N(C)CC2)CC[N+]1(C)C	-8.38% [at 25.6 µM] (inactive)	
C=C1C/C(=C\C)C(=O)O[C@@H]2CCN3CC=C(COC(=O)[C@@]1(C)O)[C@H]23	-3.75% [at 25.6 µM] (inactive)	
CN(C)CCC(=O)[C@@]1(O)CC[C@H]2[C@H]3CC=C4C[C@@H](O)CC[C@]4(C)[C@H]3CC[C@]21C	-5.71% [at 11.4 µM]	
CCN(CC)CCO[C@H]1CC[C@@]2(C)C(=CC[C@@H]3[C@H]2CC[C@]2(C)C(=O)CC[C@H]32)C1	-19.9% (inactive)	
N#CCCCC[N+]12CN3CN(CN(C3)C1)C2	15% [at 2.29 µM]	
CCOP(=O)(CN(CC)CCNP(=O)(OCC)OCC)OCC	27.4% (inactive)	
C=C(C)[C@H]1CN[C@H](C(=O)O)[C@@H]1CC(=O)O	6.18% (inactive)	
N[C@@H](Cc1ccccc1)P(=O)(O)O	-13.6% [at 11.4 µM]	
CCCCCC[C@H]1C(=O)O[C@H](C)[C@H](NC(=O)c2cccc(NC=O)c2O)C(=O)O[C@@H](C)[C@H]1OC(=O)CC(C)C		inactive
COC(=O)[C@H]1[C@@H](c2ccccc2)[C@@]2(c3ccccc3)Oc3ccccc3[C@@]1(O)[C@@H]2O	4.61% [at 11.4 µM]	
C[C@H](N)[C@@H](O)c1ccccc1		inactive
COC(=O)[C@H](N)CCCN=C(N)N[N+](=O)[O-]	-6.84% (inactive)	
c1ccc2cc(CC3=NCCN3)ccc2c1	2.54% (inactive)	
CC(C(=O)c1c[nH]c2ccccc12)N1CCSCC1 (stereo not given)		15.8 µM (active)
COc1cc2c(cc1O)C[C@H]1c3c(cc(O)c(OC)c3-2)CCN1C		2.51 µM (active)
c1ccc(CN2CCCC3(CCNCC3)C2)cc1	-1.46% (inactive)	
CCCOc1ccc2[nH]cc(C3=CCNCC3)c2n1		0.126 µM (active)
NC(N)=Nc1ccc2[nH]c3c(c2c1)C[C@]1(O)[C@@H]2Cc4ccc(O)c5c4[C@]1(CCN2CC1CC1)[C@@H]3O5	4.44% (inactive)	
C=CCN1CC[C@]23c4c5ccc(O)c4O[C@@H]2/C(=N/NC(=O)c2ccccc2)CC[C@@]3(O)[C@H]1C5	-11.8% (inactive)	
C[C@@H]1O[C@H](O[C@@H]2CC[C@@]3(C=O)[C@H]4CC[C@@]5(C)[C@@H](C6=CC(=O)OC6)CC[C@@]5(O)[C@@H]4CC[C@]3(O)C2)C[C@H](O)[C@@H]1O	-3.45% [at 25.6 µM]	
C/C(=C\c1ccc(N(C)C)cc1)[N+](=O)[O-]		1.41 µM (active)
c1ccc2c(N3CCNCC3)cccc2c1		10 µM (active)
C[C@H](Br)C(=O)N[C@H](CO)C(=O)O	-13.1% [at 11.4 µM]	
CCSc1nnc(C(N)Cc2ccccc2)o1 (stereo not given)	-7.56% (inactive)	

Compound	activity, negative = inhibition	AC50
N[C@H](Cc1c[nH]c2ccccc12)P(=O)(O)O	-15.7% [at 11.4 µM]	
Cc1sc2ccccc2c1CC1=NCCN1		2.51 µM (active)
C=Cn1ccnc1P(=S)(c1nccn1C=C)C1CCCCC1	-21.2% (inactive)	
O=C(NCP(=O)(O)O)c1cccnc1	-11.9% [at 11.4 µM] (inactive)	
CCN(CC)c1ccc(/C=C2/C(=O)NC(=O)N(CC3CCCO3)C2=O)cc1 (stereo not given)		12.6 µM (active)
C[N+]1(C)C2CC[C@H]1CC(OC(=O)[C@@H](CO)c1ccccc1)C2 (stereo not given in full)	5.51% [at 11.4 µM] (inactive)	
[N-]=[N+]=NCC(=O)c1c[nH]c(=O)[nH]c1=O	0.0946% [at 2.29 µM] (inactive)	
CC(C)(C)c1cc(C=C(C#N)C#N)cc(C(C)(C)C)c1O		10 µM (active)
OC(Cn1c2ccccc2c2ccccc21)C[n+]1ccccc1 (stereo not given)		3.16 µM (active)
NC(N)=NCCN=C(N)N	-17.5% [at 11.4 µM]	
[N-]=[N+]=CC(=O)CC[C@H](N)C(=O)O	-10.9% [at 11.4 µM]	
OCc1cnc[nH]1		inactive
COc1ccc(NC(=O)N2CC[C@@]3(CCCN(C(=O)Oc4ccccc4)C3)C2)cc1	-7.09% (inactive)	
O=C(Nc1ccc(Cl)cc1)Nc1nccs1		0.141 µM (active)
Cn1c(=O)c2[nH]cnc2n(C)c1=O	-27% [at 25.6 µM]	
Cc1c(C(=O)c2ccc3ccccc3c2)c2cccc3c2n1[C@H](CN1CCOCC1)CO3	-21.2% (inactive)	
O=C(O)C[O][Sb][O]CC(=O)O	-7.83% [at 2.29 µM] (inactive)	
N[C@@H]1C=CC=C(C(=O)O)C1	-6.11% (inactive)	
CS(=O)(=O)N1CCC2(CC1)CN(Cc1ccncc1)C2		inactive
CC(=NCCN1CCOCC1)c1c(O)n(Cc2ccccc2)c(=O)[nH]c1=O	-26.8% (inactive)	
CCN1CCC2(CC1)NC(CO)(CO)CO2	2.62% (inactive)	
CC[C@]1(c2cccc(O)c2)CCCCN(C)C1	-7.06% [at 25.6 µM]	
O=C1C2CCN(CC2)C1(CO)CO	-15.4% [at 11.4 µM]	
Nc1nc(N)c2nc(CNc3ccc(C(=O)N[C@H](CCC(=O)O)C(=O)O)cc3)cnc2n1	-19.4% (inactive)	
C[C@@]12C(=O)OC(=O)[C@@]1(C)[C@H]1CC[C@@H]2O1	-6% (inactive)	

Source: PubChem BioAssay AID1851 (National Center for Advancing Translational Sciences (NCATS), 2009)
